High-throughput results deposited in PubChem BioAssay by National Center for Advancing Translational Sciences (NCATS).
Only some compounds are listed: those with a hit (about 2.8% of all), similar ones and a draw of the others.
Pol iota inh: qHTS for Inhibitors of Polymerase Iota | DNA polymerase iota (Homo sapiens), Q9UNA4 | Pol iota fluorescent replication assay, 10 min | Potency, µM (highest dose often 115 µM), for inactives: at the top dose activity, negative = inhibition, usual class: inhibitors | 390,000 compounds, 1% hits; note: potency is the fitted concentration of half-maximal effect
Target sequence (Q9UNA4 whole entry, looked up): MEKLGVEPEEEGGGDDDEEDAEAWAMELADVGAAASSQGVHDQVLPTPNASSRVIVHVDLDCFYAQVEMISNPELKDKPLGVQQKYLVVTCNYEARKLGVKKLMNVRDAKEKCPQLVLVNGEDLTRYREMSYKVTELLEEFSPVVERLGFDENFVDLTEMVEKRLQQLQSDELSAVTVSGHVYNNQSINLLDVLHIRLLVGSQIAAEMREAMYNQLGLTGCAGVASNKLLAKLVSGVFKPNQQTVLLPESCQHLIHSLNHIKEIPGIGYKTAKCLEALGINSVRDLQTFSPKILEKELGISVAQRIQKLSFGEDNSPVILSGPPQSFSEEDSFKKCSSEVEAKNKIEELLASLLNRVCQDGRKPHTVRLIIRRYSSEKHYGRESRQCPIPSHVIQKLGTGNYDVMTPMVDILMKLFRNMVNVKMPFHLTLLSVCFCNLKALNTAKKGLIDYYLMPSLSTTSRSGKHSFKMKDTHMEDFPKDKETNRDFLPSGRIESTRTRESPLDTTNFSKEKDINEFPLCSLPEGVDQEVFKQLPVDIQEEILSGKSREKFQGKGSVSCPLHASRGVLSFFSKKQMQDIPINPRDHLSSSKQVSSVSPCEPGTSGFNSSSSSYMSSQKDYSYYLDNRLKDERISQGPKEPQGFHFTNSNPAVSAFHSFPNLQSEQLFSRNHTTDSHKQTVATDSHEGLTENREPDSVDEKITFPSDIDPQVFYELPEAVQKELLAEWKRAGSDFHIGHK
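Pol iota at 10 nM preincubated 15 min with compounds at room temperature; reaction started with fluorescent substrate, 50 nM final. Fluorescence read kinetically at 0 and 10 min; buffer-only wells as negative control.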
POLB inh: qHTS Assay for Inhibitors of DNA Polymerase Beta. 340,000 compounds, 1.3% hits. AID 485314, 2010. Pol beta primer extension/strand displacement, fluorescence kinetic. P06746. Potency, µM (doses to about 114 µM), inactives show at the top dose activity change, negative = inhibition, usual class: inhibitors; note: potency is the fitted concentration of half-maximal effect; % is set by controls: 0 for no effect and ±100 for the full control effect
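Human Pol beta at 10 nM; strand-displacement substrate 50 nM final. Compound exposure 15 min at room temperature before start, reaction 10 min at room temperature.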
POLK inh: qHTS for Inhibitors of Polymerase Kappa. Potency, µM (highest dose often 107 µM), for the others: top-dose activity, negative = inhibition, hits mostly inhibitors. DNA polymerase kappa (Homo sapiens), Q9UBT6. purified Pol kappa, fluorescent DNA synthesis assay, 10 min. 400,000 compounds, 0.53% hits; note: potency is the fitted concentration of half-maximal effect; % is set by controls: 0 for no effect and ±100 for the full control effect
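Activity was followed as the change in fluorescence between reads at 0 and 10 min after starting the reaction with 50 nM substrate. Beforehand, 10 nM polymerase had been preincubated with compound for 15 min at room temperature.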
FEN1 inhibitor: qHTS Assay for the Inhibitors of Human Flap endonuclease 1 (FEN1). P39748. 390,000 compounds, 0.35% hits. Potency, µM (titrated, usually from 114 µM), for inactives: top-dose activity change, negative = inhibition, hits mostly inhibitors. Recombinant FEN1 flap cleavage, fluorescence, 15 min; note: potency is the fitted concentration of half-maximal effect; % is set by controls: 0 for no effect and ±100 for the full control effect; nearly all actives have a fitted effect of over 65% in size
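FEN1 at 10 nM preincubated with compounds 15 min at room temperature, then flap DNA substrate added at 50 nM final. Signal read at 0 and 15 min; concentration-response fitted with four-parameter Hill equation.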
PI5P4Ka inh: qHTS for Inhibitors of phosphatidylinositol 5-phosphate 4-kinase (PI5P4K) | Phosphatidylinositol 5-phosphate 4-kinase type-2 alpha (Homo sapiens), P48426 | PI5P4Kalpha enzyme, ADP-Glo luminescence, 60 min; active compounds read low | max response, % | 330,000 compounds, 1.2% hits | AID 652105, 2013; active = max response of -50% or lower; inconclusive = between -30% and -50%; inactive = -30% or higher; note: value at the top dose of about 77 µM; % is set by controls: 0 for no effect and ±100 for the full control effect
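ADP-Glo luminescence end-point after a 60 min room-temperature kinase reaction. PI5P4Kalpha and substrate in HEPES pH 7.4 buffer with EGTA, 0.1% CHAPS and 5% DMSO; ATP at 5 microM final.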
Pol eta inh: qHTS for Inhibitors of Polymerase Eta; recombinant Pol eta, fluorescent DNA replication assay; Potency, µM (doses to about 114 µM), without a hit: at the highest dose activity change, negative = inhibition, actives largely listed as inhibitors; 390,000 compounds, 1.2% hits; note: potency is the fitted concentration of half-maximal effect; % is set by controls: 0 for no effect and ±100 for the full control effect
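Fluorescent replication assay: 50 nM final substrate added after a 15 min room-temperature compound preincubation with 10 nM enzyme. Signal taken at 0 min and again at 10 min.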
Active calls of the source: *; [ ] = dose if it differs, or a comment. Unless noted, calls come from the whole dose curve; as a rule, active = well fitted curve in the direction sought with a large enough effect; inconclusive = small, poorly fitted or top-dose-only effect, or another doubt; inactive = no such curve, though single readings can be large; an effect the other way counts as inactive or inconclusive.

What do the screens show for `Cc1ccc(C(=O)COc2ccc3c(C)cc(=O)oc3c2)cc1`?
Pol iota inh: 5.8%; POLB inh: 7.7%; POLK inh: 0.4%; FEN1 inhibitor: -12.6%; PI5P4Ka inh: -1.5; Pol eta inh: -14.9%

What do the screens show for `C/C(CC(=O)Nc1ccc(Cl)c(C(F)(F)F)c1)=N\NC(=O)c1cc2ccccc2cc1O`?
Pol iota inh: 89.1µM*; POLB inh: -14.3%; POLK inh: inconclusive; FEN1 inhibitor: -20.5%; PI5P4Ka inh: inconclusive; Pol eta inh: -7.5%

Results for Oc1ccc(-c2nc(-c3ccc(O)c(O)c3)cs2)cc1 ?
Pol iota inh: inconclusive; POLB inh: 39.8µM*; POLK inh: inconclusive; FEN1 inhibitor: -12.2%; PI5P4Ka inh: inconclusive; Pol eta inh: inconclusive

Results for CCN(CC)S(=O)(=O)c1ccc(C(=O)NC(=S)N2CCCCC2C)cc1 (centres undefined) ?
PI5P4Ka inh: inconclusive; Pol eta inh: -5.8%

What do the screens show for `O=C1CN(C(=O)c2ccc(S(=O)(=O)N3CCCCC3)cc2)C(c2ccc(F)cc2)c2cc(Br)ccc2N1` (centres undefined)?
Pol iota inh: 11.1%; POLB inh: -12.1%; POLK inh: -24.2%; FEN1 inhibitor: 1.1%; Pol eta inh: -8.3%

How did COc1cc2c[n+](C)c3c4ccccc4ccc3c2cc1OC do in these assays?
Pol iota inh: inconclusive; POLK inh: 31.6µM*; FEN1 inhibitor: 6.31µM*; PI5P4Ka inh: -9.6; Pol eta inh: inconclusive

How did CC(NC(=O)c1ccco1)C(=O)OC(C)C(=O)NCc1ccccc1 (centres undefined) do in these assays?
Pol iota inh: 103.4%; POLB inh: -11.0%; POLK inh: 0.0%; FEN1 inhibitor: 1.7%; PI5P4Ka inh: -3.2; Pol eta inh: -1.0%

Results for CN(CC(=O)Nc1ccccc1C(=O)NC1CC1)Cc1ccco1 ?
Pol iota inh: 2.0%; POLK inh: -15.3%; FEN1 inhibitor: 20.0%; PI5P4Ka inh: 6.2; Pol eta inh: 1.5%

What do the screens show for `O=c1[nH]cnc2c1ncn2C1OC(CO)CC1F` (centres undefined)?
PI5P4Ka inh: 5.8

How did N#C/C(C(=O)N1CCCCC1)=C1\Nc2ccccc2S1 do in these assays?
Pol iota inh: 8.6%; POLB inh: 28.1%; POLK inh: -27.7%; FEN1 inhibitor: -10.6%; PI5P4Ka inh: -14.0; Pol eta inh: -11.3%

How did Cn1cnnc1Sc1ccc(/C=C/C(=O)c2ccc(O)cc2)cc1[N+](=O)[O-] do in these assays?
Pol iota inh: inconclusive; POLB inh: 38.8%; POLK inh: -9.9%; FEN1 inhibitor: inconclusive; PI5P4Ka inh: -29.5; Pol eta inh: 50.1µM*

What do the screens show for `CCOc1cc(/C=C2\C(=N)N3N=C(N4CCCCC4)SC3=NC2=O)ccc1OC(=O)c1ccco1`?
Pol iota inh: inconclusive; POLB inh: inconclusive; POLK inh: -28.3%; FEN1 inhibitor: 6.7%; PI5P4Ka inh: -25.4; Pol eta inh: inconclusive

What do the screens show for `O=C1NN(c2cccc(Br)c2)C(=O)/C1=C\c1ccc(O)cc1`?
Pol iota inh: inconclusive; POLB inh: inconclusive; POLK inh: -2.9%; FEN1 inhibitor: -16.7%; PI5P4Ka inh: -51.3*; Pol eta inh: inconclusive

What do the screens show for `Cc1sc2ncnc(N3CCN(Cc4ccccc4)CC3)c2c1-c1ccccc1`?
Pol iota inh: 89.1µM*; POLB inh: -0.8%; POLK inh: inconclusive; FEN1 inhibitor: -23.9%; PI5P4Ka inh: 4.3; Pol eta inh: -23.3%

Results for CCc1nnc(NC(=O)[C@@H](NC(=O)c2cc(OC)cc(OC)c2)C(C)C)s1 ?
Pol iota inh: 6.0%; POLB inh: 6.6%; POLK inh: -6.2%; FEN1 inhibitor: -0.8%; PI5P4Ka inh: 1.3; Pol eta inh: -4.6%

Results for CCOc1ccc(C(=O)NC(=S)Nc2ccccn2)cc1[N+](=O)[O-] ?
Pol iota inh: -2.5%; POLB inh: 9.4%; POLK inh: -11.0%; FEN1 inhibitor: -7.1%; PI5P4Ka inh: -6.7; Pol eta inh: -3.8%
